This note sets out measurements from the supplement of paper PMC3545927.

The assay addresses furin, P09958. Description: furin cleavage Z-score vs untreated control; higher = more cleavage, active = 3.5 or more, inactive = 1 or less, 8 variable residues between constant flanks. In short, it runs like this: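 Magnetic beads held 8-mer peptides by the N-terminus, each fused to a cDNA oligonucleotide, and purified furin was added for 7.5, 15 or 30 min. Released DNA was sequenced after PCR adapter tagging. The cleavage Z-score is the log count relative to furin-free reactions, lowess-adjusted and divided by median absolute deviation.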

Some of the results follow. No count for the full screen is at hand.
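Further: purified furin at 1:10 enzyme:substrate in 50 mM HEPES pH 7.5.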

Sequence of furin, P09958 (P09958 whole entry, the tested form may be a part): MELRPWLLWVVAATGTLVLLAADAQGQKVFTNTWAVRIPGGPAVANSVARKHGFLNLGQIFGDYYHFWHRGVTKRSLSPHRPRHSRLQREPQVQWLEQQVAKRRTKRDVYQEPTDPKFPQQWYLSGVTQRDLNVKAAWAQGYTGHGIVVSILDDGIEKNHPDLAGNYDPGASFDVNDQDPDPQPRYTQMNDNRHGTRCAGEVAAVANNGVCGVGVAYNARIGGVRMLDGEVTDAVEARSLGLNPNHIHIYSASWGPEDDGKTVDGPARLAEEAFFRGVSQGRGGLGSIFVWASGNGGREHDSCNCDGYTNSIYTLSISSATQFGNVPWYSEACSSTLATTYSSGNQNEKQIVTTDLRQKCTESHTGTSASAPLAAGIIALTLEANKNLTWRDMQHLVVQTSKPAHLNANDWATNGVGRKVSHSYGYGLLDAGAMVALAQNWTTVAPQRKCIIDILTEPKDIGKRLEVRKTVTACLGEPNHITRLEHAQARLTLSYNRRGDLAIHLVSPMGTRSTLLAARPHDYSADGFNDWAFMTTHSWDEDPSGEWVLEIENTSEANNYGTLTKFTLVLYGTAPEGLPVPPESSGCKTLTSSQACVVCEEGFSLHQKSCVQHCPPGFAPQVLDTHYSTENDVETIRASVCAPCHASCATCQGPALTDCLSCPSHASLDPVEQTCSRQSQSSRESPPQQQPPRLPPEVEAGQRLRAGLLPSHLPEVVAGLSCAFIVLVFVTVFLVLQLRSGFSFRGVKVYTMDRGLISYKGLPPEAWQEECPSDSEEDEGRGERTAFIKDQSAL

B1: HC1777 (peptide)
chain: CAMEECSQHSAGNASASA
For B1, the “furin cleavage Z-score” value is 2.1 (7.5 min), 0.565 (inactive) (15 min) and 0.168 (inactive) (30 min).

B2: NG7 (peptide)
chain: CAPPEELKFQAGNASASA
Regarding B2, the “furin cleavage Z-score” value is, setting by setting: (7.5 min) -0.102 (inactive); (15 min) -1.12 (inactive); (30 min) 0.127 (inactive).

B3: FS-2392 (peptide)
chain: CARANRIVNAAGNASASA
Turning to B3, the “furin cleavage Z-score” value was 0.0348 (inactive) (7.5 min), -1.24 (inactive) (15 min) and -1.84 (inactive) (30 min).

B4: HC1040 (peptide)
chain: CATFWAKHMWAGNASASA
B4: the “furin cleavage Z-score” value is, setting by setting: (7.5 min) 0.313 (inactive); (15 min) -0.474 (inactive); (30 min) 0.00738 (inactive).

B5: FS-2433 (peptide)
chain: CARLRRILEVAGNASASA
As to B5, the “furin cleavage Z-score” value reads like this: (7.5 min) -1.97 (inactive); (15 min) -0.173 (inactive); (30 min) 0.88 (inactive).

B6: FS-2995 (peptide)
chain: CARLRRRASQAGNASASA
B6: the “furin cleavage Z-score” value (7.5 min) is 2.66, the “furin cleavage Z-score” value (15 min) is 4.61 (active) and the “furin cleavage Z-score” value (30 min) is 4.94 (active).

B7: FS-3197 (peptide)
chain: CARLRRASWVAGNASASA
B7: the “furin cleavage Z-score” value is 1.44 (7.5 min), 1.96 (15 min) and 4.56 (active) (30 min).

B8: FS-2996 (peptide)
chain: CARLRRTMLVAGNASASA
As to B8, the “furin cleavage Z-score” value was 0.457 (inactive) (7.5 min), -0.166 (inactive) (15 min) and 0.463 (inactive) (30 min).

B9: FS-2569 (peptide)
chain: CARLHRFDSQAGNASASA
For B9, the “furin cleavage Z-score” value is -0.521 (inactive) (7.5 min), 0.134 (inactive) (15 min) and 0.911 (inactive) (30 min).

B10: HC1544 (peptide)
chain: CASAPPGDPPAGNASASA
For the sequence B10, the “furin cleavage Z-score” value is -0.56 (inactive) (7.5 min), -0.28 (inactive) (15 min) and -0.205 (inactive) (30 min).

B11: FS-399 (peptide)
chain: CAAPRRFRRSAGNASASA
With B11, the “furin cleavage Z-score” value was 9.1 (active) (7.5 min), 8.32 (active) (15 min) and 8.51 (active) (30 min).

B12: FS-236 (peptide)
chain: CAFVQRFRRSAGNASASA
Turning to B12, the “furin cleavage Z-score” value runs as follows: (7.5 min) 11.9 (active); (15 min) 11.2 (active); (30 min) 9.2 (active).

B13: FS-1444 (peptide)
chain: CAALGLERRSAGNASASA
B13: the “furin cleavage Z-score” value (7.5 min) is -0.628 (inactive), the “furin cleavage Z-score” value (15 min) is -0.614 (inactive) and the “furin cleavage Z-score” value (30 min) was 0.553 (inactive).

B14: FS-116 (peptide)
chain: CAAPRRPRRPAGNASASA
For the sequence B14, the “furin cleavage Z-score” value by setting is: (7.5 min) 0.169 (inactive); (15 min) 0.142 (inactive); (30 min) 0.528 (inactive).

B15: FS-844 (peptide)
chain: CAQARRFRRSAGNASASA
For B15, the “furin cleavage Z-score” value reads like this: (7.5 min) 14.3 (active); (15 min) 14.1 (active); (30 min) 9.61 (active).

B16: FS-215 (peptide)
chain: CAAPERERRSAGNASASA
On to B16, for which the “furin cleavage Z-score” value is 8.78 (active) (7.5 min), 11.7 (active) (15 min) and 7.74 (active) (30 min).

B17: HC2292 (peptide)
chain: CADEEVVTSTAGNASASA
On to B17, for which the “furin cleavage Z-score” value is 1.62 (7.5 min), 0.883 (inactive) (15 min) and 1.1 (30 min).

B18: HC1939 (peptide)
chain: CATTPCSGSPAGNASASA
For B18, the “furin cleavage Z-score” value is 0.991 (inactive) (7.5 min), -1.49 (inactive) (15 min) and 0.61 (inactive) (30 min).

B19: HC2357 (peptide)
chain: CAEVSCHRPSAGNASASA
Consider B19, for which the “furin cleavage Z-score” value reads like this: (7.5 min) 0.821 (inactive); (15 min) 0.257 (inactive); (30 min) -0.805 (inactive).

B20: HC2071 (peptide)
chain: CAVVCCSMDYAGNASASA
As for B20, the “furin cleavage Z-score” value was -0.0968 (inactive) (7.5 min), 0.0602 (inactive) (15 min) and -0.172 (inactive) (30 min).

B21: HC1872 (peptide)
chain: CATTECSGSWAGNASASA
B21: the “furin cleavage Z-score” value is -0.691 (inactive) (7.5 min), -0.533 (inactive) (15 min) and -0.721 (inactive) (30 min).

B22: FS-834 (peptide)
chain: CANNHVYRRSAGNASASA
Take B22: the “furin cleavage Z-score” value is 2.73 (7.5 min), 4.48 (active) (15 min) and 3.35 (30 min).

B23: HC1741 (peptide)
chain: CAMEECSNHLAGNASASA
As to B23, the “furin cleavage Z-score” value (7.5 min) was -0.217 (inactive), the “furin cleavage Z-score” value (15 min) is 1.15 and the “furin cleavage Z-score” value (30 min) is 0.956 (inactive).

B24: FS-1183 (peptide)
chain: CAALARSHRDAGNASASA
Consider B24, for which the “furin cleavage Z-score” value reads like this: (7.5 min) 3.5 (active); (15 min) 2.5; (30 min) 3.98 (active).

B25: FS-1 (peptide)
chain: CAACARKFRDAGNASASA
B25: the “furin cleavage Z-score” value was 0.95 (inactive) (7.5 min), -0.474 (inactive) (15 min) and -0.446 (inactive) (30 min).

B26: FS-1303 (peptide)
chain: CAALIRKLRDAGNASASA
In the case of B26, the “furin cleavage Z-score” value is 10.1 (active) (7.5 min), 10.2 (active) (15 min) and 7.71 (active) (30 min).

B27: HC622 (peptide)
chain: CAALARKMIGAGNASASA
Turning to B27, the “furin cleavage Z-score” value runs as follows: (7.5 min) -0.391 (inactive); (15 min) -0.298 (inactive); (30 min) -0.269 (inactive).

B28: HC2446 (peptide)
chain: CAEMEVPCHRAGNASASA
Regarding B28, the “furin cleavage Z-score” value is, setting by setting: (7.5 min) 1.88; (15 min) 3.24; (30 min) 0.262 (inactive).

B29: FS-782 (peptide)
chain: CAGKARARRTAGNASASA
Regarding B29, the “furin cleavage Z-score” value runs as follows: (7.5 min) 7.77 (active); (15 min) 7.95 (active); (30 min) 6.06 (active).

B30: FS-1111 (peptide)
chain: CAAPTRARRTAGNASASA
B30: the “furin cleavage Z-score” value is, setting by setting: (7.5 min) 9.32 (active); (15 min) 8.24 (active); (30 min) 6.87 (active).

B31: HC968 (peptide)
chain: CAKPTLHGPTAGNASASA
As to B31, the “furin cleavage Z-score” value runs as follows: (7.5 min) 0.718 (inactive); (15 min) 0.412 (inactive); (30 min) -0.00703 (inactive).

B32: HC925 (peptide)
chain: CAELTPAETTAGNASASA
Turning to B32, the “furin cleavage Z-score” value by setting is: (7.5 min) -0.725 (inactive); (15 min) 0.302 (inactive); (30 min) -0.347 (inactive).

B33: HC786 (peptide)
chain: CAVLVLNPSVAGNASASA
In the case of B33, the “furin cleavage Z-score” value is, setting by setting: (7.5 min) 1.78; (15 min) -1.12 (inactive); (30 min) 0.0915 (inactive).

B34: HC159 (peptide)
chain: CAEVVTQTWVAGNASASA
Turning to B34, the “furin cleavage Z-score” value by setting is: (7.5 min) -0.939 (inactive); (15 min) 1.5; (30 min) 1.45.

B35: HC16 (peptide)
chain: CAMEETSQHLAGNASASA
In the case of B35, the “furin cleavage Z-score” value (7.5 min) is 0.191 (inactive), the “furin cleavage Z-score” value (15 min) was determined as 1.87 and the “furin cleavage Z-score” value (30 min) is 1.08.
